Structures are written as SMILES. Hit rate of the full screen: of about 1,200 compounds, about 30 (2%) were called active. Entries that show only a call come without a potency. Another 23% or so got no clear call; they are omitted. This is one part of a sample in which actives are shown more often than they occur. The call rests on the fitted dose curve; in most records, active means well fitted inhibition curve with a large enough effect; inconclusive means small, poorly fitted or top-dose-only effect; inactive means flat fitted curve, though single readings scatter.

For 78 molecules, Potency results are on record in PubChem BioAssay AID1347434 (National Center for Advancing Translational Sciences (NCATS), 2020).
Potency means the concentration at half of the fitted maximal effect.

This test deals with Single-stranded DNA cytosine deaminase (Homo sapiens) (UniProt Q9GZX7). The test can be described thus: Confirmatory qHTS assay for inhibitors of Activation Induced Cytidine Deaminase (AID): AID signals. Particulars: recombinant AID, FRET deamination/UDG coupled fluorescence, 4 h; series mostly up to 115 µM. In short, it runs like this: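 Read 1 (AID) was measured at 540 ex/590 em after a 30 min NaOH step. The reaction was AID (1 uM, 4/3x stock) with UDG, compound at final 7.32 nM - 114 uM for 10 min, then DJC20/DJC23 substrate for 4 hr at room temperature. A UDG read at 560/665 serves as counterscreen.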
Chain of Single-stranded DNA cytosine deaminase (Homo sapiens) (Q9GZX7 whole entry, looked up): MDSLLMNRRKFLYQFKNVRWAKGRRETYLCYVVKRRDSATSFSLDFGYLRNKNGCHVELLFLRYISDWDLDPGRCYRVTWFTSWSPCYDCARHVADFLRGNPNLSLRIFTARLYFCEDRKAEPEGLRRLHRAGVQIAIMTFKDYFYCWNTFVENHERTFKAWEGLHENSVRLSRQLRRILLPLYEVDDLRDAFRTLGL
(qHTS replaces the single test concentration by a dilution series.)
For the molecule `CCc1ccccc1NC(=O)CN(c1ccccc1OC)S(=O)(=O)c1ccc(C)cc1`, the Potency result is “inactive”.
To `Cc1ccc(C)c(N2CCN(C(=O)c3ccc(CS(=O)(=O)c4ccc(Br)cc4)o3)CC2)c1` belongs “inactive”; to `COc1ccc(C(=O)NCC(c2cccnc2)N2CCc3ccccc32)cc1` (stereo not drawn), “inactive”; to `Cc1ccc2nc(Cl)c3cc(C(=O)N4CCCCC4C)sc3c2c1` (stereo not drawn), “inactive”.
In the case of `O=C(CSC1=Nc2ccccc2N=C(c2ccc(F)cc2)C1)Nc1cccc(C(F)(F)F)c1`, the Potency entry is “inactive”.
Next, `COc1cc(/C=C(\C#N)C(=O)Nc2nnc(C(F)(F)F)s2)ccc1OCc1ccc(C(F)(F)F)cc1C(F)(F)F`: 31.6 µM (active); `CCc1ccc(OCC(=O)N(Cc2ccc(C(C)C)cc2)C2CCS(=O)(=O)C2)cc1` (stereo not drawn): “inactive”; `Cc1ccc(C)c(Cn2nc(-c3cc(C)ccc3C)ccc2=O)c1`: “inactive”.
To `COc1ccc(-c2nc(CSCC(=O)N3CCN(c4cccc(C)c4C)CC3)c(C)o2)cc1OC` belongs “inactive”; to `CCCCSCCCNC(=O)c1cn(CC)c2ccc(S(=O)(=O)N(C)C3CCCCC3)cc2c1=O`, “inactive”.
Next, `CCOc1ccc(CCNC(=O)c2nc(-c3cccc(F)c3)n3c2CCCCC3)cc1OCC`: “inactive”; `CN(C)CCNc1ncnc2c1cnn2-c1cccc(Cl)c1`: “inactive”; `CCc1ccc(CN(Cc2ccco2)C(=O)c2ccc(C)cc2)cc1`: “inactive”.
On to `CCc1cnc2c(c1SCc1ccccc1C)c(=O)n(C)c(=O)n2C`, for which the Potency result is “inactive”.
To `CCc1ccc(NS(=O)(=O)c2ccc3oc(=O)c4ncn(CC)c4c3c2)cc1` belongs “inactive”; to `COc1ccc2c(C)cc(SCC(=O)Nc3nsc(-c4ccc(C(C)(C)C)cc4)n3)nc2c1`, “inactive”.
Consider `COc1cccc(-n2c(-c3cccc(F)c3)nc3c(cnn3-c3ccc(C)cc3)c2=O)c1`, for which the Potency result is “inactive”.
To `CCN(C(=O)Cn1c(SCC(=O)Nc2ccc(OC)cc2)nc2ccccc21)c1cccc(C)c1` belongs “inactive”; to `O=C1C(SCCO)=C(SCCO)C(=O)c2ccccc21`, 14.1 µM (active).
On to `COc1ccc(CCN2CCC(CNC(=O)c3cnn(-c4cccc(Cl)c4)c3C3CCN(C(=O)OC(C)(C)C)CC3)CC2)cc1`, for which the Potency is 31.6 µM (active).
Next, `COc1ccccc1C(=O)NCCn1cc(SCc2ccccc2Cl)c2ccccc21`: “inactive”; `COc1ccc(-c2coc3c2c(C)cc2oc(=O)c(CC(=O)O)c(C)c23)cc1`: 50.1 µM (active); `CCn1nc(C)c2c(-c3ccccc3)cc(=O)n(C(C)C(=O)NCc3ccccc3OC)c21` (stereo not drawn): “inactive”.
To `CCCCCn1c(CCCNC(=O)c2cccc(C)c2)nc2ccccc21` belongs “inactive”; to `Cc1cccc(N2CCN(C(=O)CS(=O)(=O)Cc3nc(-c4ccccc4C)oc3C)CC2C)c1` (stereo not drawn), “inactive”; to `Cc1cccc(-n2cnc3cc(C(=O)NCc4ccccc4Cl)ccc32)c1`, “inactive”.
With `CCc1nnc2c(N3CCN(c4cccc(C)c4)C(C)C3)nc3ccccc3n12` (stereo not drawn), the Potency entry was “inactive”.
Next, `Cc1cc2c(C(C)C)c(O)c(O)c(C=O)c2c(O)c1-c1c(C)cc2c(C(C)C)c(O)c(O)c(C=O)c2c1O`: 31.6 µM (active); `CCOc1ccc(-c2nn(-c3ccccc3)cc2C2NC(=O)NC(C)=C2C(=O)OC(C)C)cc1` (stereo not drawn): “inactive”.
To `CCc1ccc(-n2c(SCc3nc(-c4cc(OC)ccc4OC)no3)nnc2-c2ccccc2)cc1` belongs “inactive”.
For the molecule `CCOc1ccc(CN2CCc3nc(Nc4ccc(OC)cc4OC)ncc3C2)cc1`, the Potency result is “inactive”.
To `Cc1ccc(C)c(C(=O)N2CCC(c3nc4c(nnn4Cc4ccccc4)c(=O)[nH]3)CC2)c1` belongs “inactive”; to `Cc1ccc2c(c1)c(=O)c(C(=O)c1ccccc1)cn2Cc1ccccc1F`, “inactive”.
On to `Cc1ccc(C(=O)Nc2ccccc2C(=O)O)cc1S(=O)(=O)N1CCCCCC1`, for which the Potency entry was “inactive”.
To `CCN(CC)CCCNC(=O)c1ccc2c(c1)sc1nc(-c3ccc(C)cc3)cn12` belongs “inactive”.
To `Cc1ccc(Cc2c(C)nc3nc(SCC(=O)NC(C)c4ccccc4)nn3c2C)cc1` (stereo not drawn) belongs “inactive”.
On to `CC1CCN(S(=O)(=O)c2ccc3c(c2)c(=O)c(C(=O)NC(C)c2ccccc2)cn3C)CC1` (stereo not drawn), for which the Potency entry was “inactive”.
For the molecule `Cc1cccc(-c2nc(CCNC(=O)COc3ccccc3)cs2)c1`, the Potency entry is “inactive”.
To `Cc1ccc(S(=O)(=O)Nc2nc3n(n2)C(c2ccccc2Cl)C=C(c2ccccc2)N3)cc1` (stereo not drawn) belongs “inactive”.
To `Cc1ccccc1NC(=O)c1ccc(N(Cc2ccccc2)S(C)(=O)=O)cc1` belongs “inactive”; to `O=c1cc2nc(-c3cccs3)nc(SCCOc3ccc(Cl)cc3)n2[nH]1`, “inactive”; to `N#C/C(=C\c1ccc(-c2ccc(Cl)c(C(=O)O)c2)o1)c1nc2ccccc2[nH]1`, “inactive”.
For the molecule `Fc1ccc(Cn2c(-c3cccc(Br)c3)nc3ccccc32)cc1`, the Potency entry was “inactive”.
To `CCOC(=O)C1=C(CN2CCN(c3cc(C)ccc3C)CC2)NC(=O)NC1c1ccccc1` (stereo not drawn) belongs “inactive”; to `CCN(CC)CCNC(=O)c1ccc2c(=O)n3nc(Nc4cccc(Cl)c4C)sc3nc2c1`, 50.1 µM (active); to `COc1ccc(N2CCN(C(=O)c3sc4nc5n(c(=O)c4c3C)CCC5)CC2)cc1`, “inactive”.
Next, `O=C(NCc1ccccc1Cl)c1ccc2c(O)c(S(=O)(=O)c3ccccc3)c(=O)[nH]c2c1`: “inactive”; `Cc1ccc(-c2sc(C(=O)Nc3ccc(Br)cc3)cc2CC(=O)O)cc1`: “inactive”; `COc1cccc(CNC(=O)c2oc3c(c2C)-c2nn(Cc4cccc(Cl)c4)cc2CC3)c1OC`: “inactive”.
To `Cc1cccc(NC(=O)CCn2nc(-c3ccccc3)c3ccccc3c2=O)c1` belongs “inactive”; to `CC(C)(C)c1ccc(C(=O)N2CCCC(c3nc4c(nnn4Cc4cccc(F)c4)c(=O)[nH]3)C2)cc1` (stereo not drawn), “inactive”.
For the molecule `COc1ccc(C2C=C(c3ccccc3)Nc3nc(NS(=O)(=O)c4ccccc4)nn32)cc1` (stereo not drawn), the Potency result was “inactive”.
Regarding `CCCCN(CC)CCCNC(=O)c1cn(CC)c2ccc(S(=O)(=O)N3CCc4ccccc4C3)cc2c1=O`, the Potency result is “inactive”.
Regarding `Cc1cc(Nc2cccc(F)c2)n2nc(-c3ccco3)nc2n1`, the Potency entry was “inactive”.
Next, `Cn1c(=O)c2c(-c3ccc(Br)cc3)n(CCc3ccccc3)cc2n(C)c1=O`: “inactive”; `Cc1nc2c(-c3ccccc3)c(C)nn2c(C)c1CCC(=O)N1CCN(c2ccccc2)CC1`: “inactive”; `CC(=O)c1ccc(NC(=O)C2CCN(c3nnc(C)c4c(C)n(-c5ccccc5)nc34)CC2)cc1`: “inactive”.
To `COC(=O)c1ccc(Cl)cc1NC(=O)Nc1nnc(N(C)Cc2ccccc2)s1` belongs “inactive”; to `CC(=O)Nc1ccc(S(=O)(=O)Nc2nc3n(n2)C(c2ccccc2)C=C(c2ccc(Cl)cc2)N3)cc1` (stereo not drawn), 39.8 µM (active).
Next, `O=C(CSc1nc2ccccc2nc1Cc1ccccc1)Nc1ccccc1C(F)(F)F`: “inactive”; `Cc1ccccc1CSc1nc2nc(C)c(Cc3ccccc3)c(C)n2n1`: “inactive”.
As for `Cc1ccc(C)c(N2CCN(C(=O)c3ccc4c(c3)N(Cc3ccc(F)cc3)C(=O)c3ccccc3S4=O)CC2)c1` (stereo not drawn), the Potency entry is “inactive”.
To `Cc1ccc(Cn2cc(S(=O)(=O)c3ccc(C)cc3)c(=O)c3cc(F)c(N4CCCC4)cc32)cc1` belongs “inactive”; to `Cc1cc2c(cc3c(SCc4ccc(Cl)cc4)nnc(C)n32)o1`, “inactive”.
To `CCCCC1CCC(CCCC(C)CCC(=O)O)CC1` (stereo not drawn) belongs 35.5 µM (active).
To `CCCCCCCCc1ccc(-c2ccc(C(=O)O)cc2)cc1` belongs 35.5 µM (active).
With `COc1ccc(OC)c(NC(=O)N2CC(C)Oc3ccc(C)cc32)c1` (stereo not drawn), the Potency entry is “inactive”.
To `N#C/C(=C\c1ccc(-c2cc(Cl)ccc2Cl)o1)C(=O)Nc1cccc2ncccc12` belongs “inactive”; to `CCCCn1c(CNC(=O)C23CC4CC(CC(C4)C2)C3)nnc1SCC(=O)Nc1ccc(C)cc1`, “inactive”; to `Cc1ccc(CN(Cc2ccco2)C(=O)c2ccccc2Br)o1`, “inactive”.
As for `Cc1cccc(CCNc2ncnc3onc(-c4ccc(Cl)cc4)c23)c1`, the Potency result is “inactive”.
In the case of `CCc1ccc(NC(=O)c2ccc3c(O)c(S(=O)(=O)c4ccccc4)c(=O)[nH]c3c2)cc1`, the Potency entry is “inactive”.
Regarding `COc1ccccc1C(=O)Nc1ccc(C(=O)OCc2cc(=O)n3nc(C)sc3n2)cc1`, the Potency result was “inactive”.
Next, `Cc1cccc(C)c1OCC(=O)N(Cc1ccco1)Cc1ccco1`: “inactive”; `CCc1ccc2c(c1)c(=O)c(S(=O)(=O)c1ccc(Cl)cc1)cn2CC`: “inactive”.
To `Cc1cccc(-n2ccnc2SCC(=O)Nc2cccc3ccccc23)c1` belongs “inactive”.
To `CC(C)(C)OC(=O)N1CCC(c2c(C(=O)NCCN3CCC(Cc4ccccc4)CC3)cnn2-c2ccccc2)CC1` belongs “inactive”; to `Cc1ccc(C(=O)Nc2ccc(S(=O)(=O)O)c3cc(S(=O)(=O)O)cc(S(=O)(=O)O)c23)cc1NC(=O)c1cccc(NC(=O)Nc2cccc(C(=O)Nc3cc(C(=O)Nc4ccc(S(=O)(=O)O)c5cc(S(=O)(=O)O)cc(S(=O)(=O)O)c45)ccc3C)c2)c1`, 1.12 µM (active).
